Data as given in the supplement of paper PMC8877412.
± gives the uncertainty stated by the source.

Tested on: NCC-PMP1-C1
Assay: cell viability relative to DMSO control; higher = less growth inhibition
Settings: 10 µM; 72 h
Experimental: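 NCC-PMP1-C1 pseudomyxoma peritonei cells were seeded in 384-well plates coated with Matrigel and MEF (1e4 cells). Viability was read after 72 h by CCK-8 and expressed as % of the DMSO control, mean ± SD of duplicates.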

SMILES | cell viability
CCN(CC)CCNC(=O)c1c(C)[nH]c(/C=C2\C(=O)Nc3ccc(F)cc32)c1C [Sunitinib] | 35.5 ± 3.6%
CNC(=O)c1ccc(-c2cnc3ncc(Cc4ccc5ncccc5c4)n3n2)cc1F | 108 ± 9.8%
N#Cc1ccc(C(c2ccc(C#N)cc2)n2cncn2)cc1 [Letrozole] | 129 ± 29%
CC1=C(/C=C/C(C)=C/C=C/C(C)=C/C(=O)O)C(C)(C)CCC1 [Tretinoin] | 129 ± 16%
CS(=O)(=O)OCCCCOS(C)(=O)=O [Busulfan] | 121 ± 7.5%
CC1=C(CC(=O)O)c2cc(F)ccc2/C1=C\c1ccc([S+](C)[O-])cc1 (stereo not drawn) [Sulindac] | 111 ± 29%
CC(C)C(=O)Nc1ccc([N+](=O)[O-])c(C(F)(F)F)c1 [Flutamide] | 74 ± 38%
COc1cc2nccc(Oc3ccc(NC(=O)C4(C(=O)Nc5ccc(F)cc5)CC4)cc3)c2cc1OC | 48.9 ± 2.8%
CCc1ccc(CCOc2ccc(CC3SC(=O)NC3=O)cc2)nc1 (stereo not drawn) [Pioglitazone] | 92.8 ± 5.5%
CCS(=O)(=O)N1CCN(c2ccc(Nc3ncc(C(N)=O)c(NC4CC4)n3)cc2)CC1 | 71.8 ± 3.5%
CN(CCOc1ccc(CC2SC(=O)NC2=O)cc1)c1ccccn1 (stereo not drawn) [Rosiglitazone] | 101 ± 3.3%
COc1cc2ncnc(Nc3ccc(F)c(Cl)c3)c2cc1NC(=O)/C=C/CN1CCCCC1 | 68.1 ± 1.6%
CCCCC1C(=O)N(c2ccccc2)N(c2ccccc2)C1=O [Phenylbutazone] | 119 ± 5.4%
